About 79,000 compounds went through this panel and 15% of them were active in at least one assay; those are over-represented in the sample as a whole. The source made the active and inactive calls. Rule as the data show it: active = growth inhibition above about 70%; inactive = the rest.

A short description of this assay: NCI Yeast Anticancer Drug Screen. Data for the mlh1 rad18 strain (AID 175). Particulars: S. cerevisiae mlh1 rad18 strain growth inhibition; at 50.0 µM; hits give high values. In short, it runs like this:
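Cells of a genetically altered yeast strain, deficient in DNA damage repair, were treated with compound. Their growth was then compared with that of vehicle-treated cultures to give inhibition.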
As for `COc1ccc2[nH]c3c(c2c1)-c1ncncc1CC3`, the growth inhibition was 24.4% (inactive).

With `CN(C)c1ccc(/C=C(/NC(=O)c2ccccc2)C(N)=O)cc1`, the growth inhibition was 5.1% (inactive).

As to `OC(C1COCO1)C1OCOC1C1COCO1` (stereo not given), the growth inhibition was 6.15% (inactive).

For `C/C(=N/O)c1ccc(C(F)(F)F)cc1`, the growth inhibition is -2.15% (inactive). Consider `O=C1c2ccccc2-c2nc3cc4ccccc4cc3nc21`, for which the growth inhibition was 74% (active). Take `CCOP(=O)(OCC)C(Cc1ccc(OC)c(OC)c1)N=C(c1ccccc1)c1ccccc1` (stereo not given): the growth inhibition is -7.9% (inactive). The value for `CCOC(=O)N1CCN(c2c(N)nc(C)[nH]c2=O)CC1` was -58.5% (inactive); that for `Cn1c(-c2ccc(Br)cc2)cc2[nH]c(=S)nc(N)c2c1=O` was 2.5% (inactive).

With `Cc1ccc(C)c(NS(=O)(=O)c2ccc(Cl)c([N+](=O)[O-])c2)c1`, the growth inhibition was 98% (active). On to `COC(=O)c1cccc(Cl)c1C(=O)c1ccc(C)cc1C`, for which the growth inhibition was 11.4% (inactive). Then `CNC(=O)n1c(N)nc(-c2ccccc2)c1-c1ccccc1`, with -46.9% (inactive); and `Cc1ccc(C(C)C)c(O)c1NC(=S)N/N=C\c1cc(Cl)ccc1O`, with 17.4% (inactive). Take `COc1cc(Br)c(C=Nc2cccc3cc(OC)c(OC)cc23)cc1OC`: the growth inhibition is -15.9% (inactive). As for `NNC(=O)CNC(=O)c1ccccc1`, the growth inhibition was -15% (inactive). Take `O=S(=O)(O)C(Cc1nc2ccccc2[nH]1)S(=O)(=O)OCCC1S(=O)(=O)OCCOS1(=O)=O` (stereo not given): the growth inhibition is -24.9% (inactive). With `Cc1ncc([N+](=O)[O-])n1CCN(C)CCCCn1ccnc1[N+](=O)[O-]`, the growth inhibition is -57.9% (inactive).

As for `Cc1oc([N+](=O)[O-])cc1C(=O)O`, the growth inhibition is -8.25% (inactive). Then `Cc1ccccc1C(=O)OCCBr`, with 2.9% (inactive); and `Cc1cccc(C(=O)NCCN(C)C)c1[N+](=O)[O-]`, with 3.35% (inactive); and `NC(CO)C(=O)NCCS(=O)(=O)O` (stereo not given), with -6.95% (inactive). With `CC(C)CCCC(C)C1CCC2C3C(=O)C=C4C=CCCC4(C)C3CCC12C` (stereo not given), the growth inhibition was 10.5% (inactive). As for `CCOC1(COP(=O)(OCc2ccccc2)OCc2ccccc2)COC(COP(=O)(OCc2ccccc2)OCc2ccccc2)(OCC)CO1` (stereo not given), the growth inhibition was -22.8% (inactive). Turning to `CCC[N+]1([O-])CCOCC1`, the growth inhibition was -18.1% (inactive). As for `CC12CCC(=O)C=C1CCC1C2CCC2(C)C(C(=O)Cn3c(=O)[nH]cc(F)c3=O)CCC12` (stereo not given), the growth inhibition is 11% (inactive).

On to `C=CCOCn1ccc(NC(=O)c2ccccc2)nc1=O`, for which the growth inhibition is -22.3% (inactive). The value for `O=C(O)c1ccc(N2C(=O)c3ccccc3C2=O)cc1` was 41.9% (inactive); that for `CCN(CC)CCC1(C(N)=O)Cc2ccccc2N(CC)c2ccccc21` (stereo not given) was 1.85% (inactive); that for `Cn1c(=O)c2c(nc3n(C)c(=O)c4ccccc4n23)n(C)c1=O` was 45.6% (inactive). In the case of `C=CCOc1cc(=O)[nH]c2ccccc12`, the growth inhibition was 2.9% (inactive). As for `CCCCCCOC(=O)/C=C1/OC(=O)c2ccccc21`, the growth inhibition was -16.4% (inactive).

With `O=C1N(O)C2(C=CCCC2)/C(=N/O)C12CCCCC2` (stereo not given), the growth inhibition was 12.1% (inactive). The value for `O=C1C=CC(c2ccccc2)(c2ccccc2)O1` was -7.1% (inactive); that for `Nc1cc(C(F)(F)F)cc(C(F)(F)F)c1` was -10.4% (inactive). The value for `CC(O)(C(=O)c1ccccc1)c1ccccc1` (stereo not given) was 0.6% (inactive); that for `CCC(SC)C(=O)N(C)c1ccccc1` (stereo not given) was -3% (inactive); that for `Cc1c(C)c2ccc(OCC(O)COC(C)C)c(C)c2oc1=O` (stereo not given) was -29.6% (inactive). Then `COc1ccc(COC(=O)Nc2cccc(Cl)c2)cc1OC`, with 35.8% (inactive). Consider `CC(=O)/C(=C/c1ccco1)CC(=O)O`, for which the growth inhibition is -5% (inactive). Then `CCOC(=O)c1c(C)c2c(n1C)CCC(CCC(C)=O)C2=O` (stereo not given), with 3.15% (inactive). For the compound `Cc1cn(CCCn2cnc3c(N)ncnc32)c(=O)[nH]c1=O`, the growth inhibition is -2.9% (inactive).

Values taken from PubChem BioAssay (NCI).
